From paper PMC7862700, “An all-to-all approach to the identification of sequence-specific readers for epigenetic DNA modifications on cytosine” come the findings set out here.

Holding throughout (assay): DAPPL (digital affinity profiling via proximity ligation, sequencing); 10 mM Tris-HCl pH 7.5, 50 mM NaCl, 1 mM DTT, 4% glycerol, room temperature, 30 min; GST-TFs on glutathione beads, 16-mer random dsDNA library, 0.1% formaldehyde crosslink after washing; high values mean tight binding
One experiment addresses T1, FEV (Homo sapiens, UniProt Q99581 1-238).
T1 sequence: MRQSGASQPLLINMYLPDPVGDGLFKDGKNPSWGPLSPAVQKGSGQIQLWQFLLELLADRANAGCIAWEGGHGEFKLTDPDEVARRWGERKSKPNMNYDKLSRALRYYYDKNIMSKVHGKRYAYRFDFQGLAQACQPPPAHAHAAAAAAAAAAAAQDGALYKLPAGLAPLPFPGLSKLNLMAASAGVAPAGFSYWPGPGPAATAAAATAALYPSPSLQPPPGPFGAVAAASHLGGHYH
Particulars: protein: recombinant; tags: N-terminal GST; dsDNA, one strand shown. The procedure, abridged: (§1)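 Human transcription factors fused to GST were expressed in yeast, captured on glutathione beads, given DNA barcodes and pooled with a GST-only negative control. Pools were incubated with 200 nmole of a 16-mer random double-stranded DNA library in Tris/NaCl/DTT/glycerol buffer at room temperature for 30 min. They were then washed, crosslinked with 0.1% formaldehyde, proximity-ligated (BsaI/T4 ligase, 1 h, 37 °C), PCR-amplified and sequenced on an Illumina NextSeq500. Binding signal is each 6-mer's read frequency for a factor divided by its frequency for the GST control.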

Another experiment has as its target ETV5 (Homo sapiens, UniProt P41161 1-510). The note with it: protein: recombinant; tags: N-terminal GST; dsDNA, one strand shown. The procedure, abridged: as §1
The target in the next experiment is HSF1 (Homo sapiens, UniProt Q00613 1-529). The note with it: protein: recombinant; tags: N-terminal GST; chain copies: 3; dsDNA, one strand shown. The procedure, abridged: as §1
The next experiment has as its target T2, SPIC (Homo sapiens, UniProt Q8N5J4 1-248).
T2 sequence: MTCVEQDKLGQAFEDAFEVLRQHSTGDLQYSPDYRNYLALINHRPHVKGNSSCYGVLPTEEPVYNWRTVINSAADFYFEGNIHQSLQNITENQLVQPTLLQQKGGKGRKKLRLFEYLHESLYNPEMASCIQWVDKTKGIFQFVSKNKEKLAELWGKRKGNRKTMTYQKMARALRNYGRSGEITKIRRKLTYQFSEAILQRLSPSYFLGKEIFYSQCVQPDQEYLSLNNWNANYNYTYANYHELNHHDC
The note with it: protein: recombinant; tags: N-terminal GST; dsDNA, one strand shown. The procedure, abridged: as §1

Another experiment concerns the target ELF4 (Homo sapiens, UniProt Q99607 1-663). The note with it: protein: recombinant; tags: N-terminal GST; dsDNA, one strand shown. The procedure, abridged:
as §1

For another experiment, the target named is T3, ELK4 (Homo sapiens, UniProt P28324-2 1-405).
T3 sequence: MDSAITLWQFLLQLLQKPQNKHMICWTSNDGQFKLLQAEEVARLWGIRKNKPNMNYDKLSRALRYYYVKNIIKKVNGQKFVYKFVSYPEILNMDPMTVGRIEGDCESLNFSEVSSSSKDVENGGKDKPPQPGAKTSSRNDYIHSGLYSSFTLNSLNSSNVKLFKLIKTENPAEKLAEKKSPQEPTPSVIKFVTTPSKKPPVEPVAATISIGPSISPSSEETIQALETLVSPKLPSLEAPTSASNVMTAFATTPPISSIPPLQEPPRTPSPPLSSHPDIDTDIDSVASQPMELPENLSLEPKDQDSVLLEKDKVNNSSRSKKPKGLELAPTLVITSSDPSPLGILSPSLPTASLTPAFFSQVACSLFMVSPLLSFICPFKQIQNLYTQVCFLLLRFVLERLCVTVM
The note with it: protein: recombinant; tags: N-terminal GST; dsDNA, one strand shown. The procedure, abridged: as §1

The next experiment has as its target T4, ETV2 (Homo sapiens, UniProt O00321 1-342).
T4 sequence: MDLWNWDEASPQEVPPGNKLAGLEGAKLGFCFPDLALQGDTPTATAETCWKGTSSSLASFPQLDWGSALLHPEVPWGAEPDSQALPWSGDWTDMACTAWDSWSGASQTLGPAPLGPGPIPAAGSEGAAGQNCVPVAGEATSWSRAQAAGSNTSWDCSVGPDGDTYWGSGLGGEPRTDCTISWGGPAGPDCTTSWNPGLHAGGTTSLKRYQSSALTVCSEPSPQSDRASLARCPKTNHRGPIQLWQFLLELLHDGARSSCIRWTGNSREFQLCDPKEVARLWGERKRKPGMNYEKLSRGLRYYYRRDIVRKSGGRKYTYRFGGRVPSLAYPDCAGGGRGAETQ
The note with it: protein: recombinant; tags: N-terminal GST; dsDNA, one strand shown. The procedure, abridged: as §1

The target in another experiment is T5, ELF3 (Homo sapiens, UniProt P78545 1-371).
T5 sequence: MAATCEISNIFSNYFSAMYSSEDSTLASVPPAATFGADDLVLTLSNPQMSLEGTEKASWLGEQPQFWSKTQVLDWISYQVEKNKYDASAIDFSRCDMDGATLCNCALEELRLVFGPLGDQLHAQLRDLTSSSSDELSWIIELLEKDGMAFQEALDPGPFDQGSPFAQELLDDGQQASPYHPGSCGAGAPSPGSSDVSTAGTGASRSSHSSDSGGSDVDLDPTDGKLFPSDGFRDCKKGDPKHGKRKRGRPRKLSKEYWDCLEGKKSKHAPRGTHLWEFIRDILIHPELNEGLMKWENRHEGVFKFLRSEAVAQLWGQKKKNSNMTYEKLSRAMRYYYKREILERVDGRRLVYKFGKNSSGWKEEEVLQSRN
The note with it: protein: recombinant; tags: N-terminal GST; dsDNA, one strand shown. The procedure, abridged:
as §1

Another experiment concerns the target CRX (Homo sapiens, UniProt O43186 1-299). Particulars: protein: recombinant; tags: N-terminal GST; dsDNA, one strand shown. The procedure, abridged:
as §1

Another experiment addresses ETV1 (Homo sapiens, UniProt P50549 1-477). Particulars: protein: recombinant; tags: N-terminal GST; dsDNA, one strand shown. The procedure, abridged: as §1
A further experiment deals with T6, ERF (Homo sapiens, UniProt P50548 1-548).
T6 sequence: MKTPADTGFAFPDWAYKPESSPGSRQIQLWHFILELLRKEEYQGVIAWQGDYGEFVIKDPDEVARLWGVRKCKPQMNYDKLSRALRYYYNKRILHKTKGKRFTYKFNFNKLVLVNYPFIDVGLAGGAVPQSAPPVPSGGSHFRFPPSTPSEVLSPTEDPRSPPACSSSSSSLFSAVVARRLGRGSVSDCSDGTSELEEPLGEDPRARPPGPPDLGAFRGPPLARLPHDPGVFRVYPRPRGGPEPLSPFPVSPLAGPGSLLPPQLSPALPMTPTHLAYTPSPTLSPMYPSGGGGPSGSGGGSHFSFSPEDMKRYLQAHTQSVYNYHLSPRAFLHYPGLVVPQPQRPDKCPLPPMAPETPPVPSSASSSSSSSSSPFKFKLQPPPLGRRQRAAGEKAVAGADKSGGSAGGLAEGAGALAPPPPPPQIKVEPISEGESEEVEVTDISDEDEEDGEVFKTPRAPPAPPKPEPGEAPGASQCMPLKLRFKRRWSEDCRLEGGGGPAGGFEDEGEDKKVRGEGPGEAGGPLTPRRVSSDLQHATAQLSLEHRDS
Particulars: protein: recombinant; tags: N-terminal GST; dsDNA, one strand shown. The procedure, abridged:
as §1

In the next experiment the target is T7, ETV3L (Homo sapiens, UniProt Q6ZN32 1-361).
T7 sequence: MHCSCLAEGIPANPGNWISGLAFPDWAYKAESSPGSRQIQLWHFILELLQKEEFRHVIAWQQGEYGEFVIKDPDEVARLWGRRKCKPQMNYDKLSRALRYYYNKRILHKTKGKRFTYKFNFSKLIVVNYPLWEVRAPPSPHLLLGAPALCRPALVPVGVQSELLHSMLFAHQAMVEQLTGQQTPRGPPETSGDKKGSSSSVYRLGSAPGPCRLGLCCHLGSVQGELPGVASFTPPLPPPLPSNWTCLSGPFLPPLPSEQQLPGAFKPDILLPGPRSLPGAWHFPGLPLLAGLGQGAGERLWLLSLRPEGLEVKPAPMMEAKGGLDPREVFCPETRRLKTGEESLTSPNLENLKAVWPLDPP
Particulars: protein: recombinant; tags: N-terminal GST; dsDNA, one strand shown. The procedure, abridged: as §1

The target of a further experiment is T8, ETS2 (Homo sapiens, UniProt P15036 1-469).
T8 sequence: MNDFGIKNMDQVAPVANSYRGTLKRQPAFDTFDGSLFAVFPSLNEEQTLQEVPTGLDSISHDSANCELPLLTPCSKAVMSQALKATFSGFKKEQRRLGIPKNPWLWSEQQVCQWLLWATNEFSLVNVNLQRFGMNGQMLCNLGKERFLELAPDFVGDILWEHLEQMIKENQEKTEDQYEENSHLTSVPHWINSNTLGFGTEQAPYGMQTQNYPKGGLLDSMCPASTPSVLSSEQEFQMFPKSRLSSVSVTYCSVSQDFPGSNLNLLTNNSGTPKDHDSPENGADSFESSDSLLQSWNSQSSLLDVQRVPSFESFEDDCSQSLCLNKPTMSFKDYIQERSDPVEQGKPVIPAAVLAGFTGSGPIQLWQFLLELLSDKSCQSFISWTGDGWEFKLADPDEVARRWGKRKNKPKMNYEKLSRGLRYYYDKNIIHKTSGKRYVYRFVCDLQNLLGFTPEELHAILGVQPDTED
The note with it: protein: recombinant; tags: N-terminal GST; dsDNA, one strand shown. The procedure, abridged:
as §1

The target of a further experiment is T9, SPDEF (Homo sapiens, UniProt O95238 1-335).
T9 sequence: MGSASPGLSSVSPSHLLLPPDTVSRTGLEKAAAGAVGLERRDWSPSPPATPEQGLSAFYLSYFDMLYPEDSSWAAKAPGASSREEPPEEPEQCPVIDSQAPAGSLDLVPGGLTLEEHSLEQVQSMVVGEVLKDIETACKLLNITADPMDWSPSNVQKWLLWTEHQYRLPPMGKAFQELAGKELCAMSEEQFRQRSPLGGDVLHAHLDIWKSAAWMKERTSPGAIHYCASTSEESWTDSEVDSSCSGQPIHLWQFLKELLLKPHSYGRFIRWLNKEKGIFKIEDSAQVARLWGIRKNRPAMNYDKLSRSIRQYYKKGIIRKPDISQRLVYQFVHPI
The note with it: protein: recombinant; tags: N-terminal GST; dsDNA, one strand shown. The procedure, abridged:
as §1

For another experiment, the target named is T10, ETV7 (Homo sapiens, UniProt Q9Y603 1-341).
T10 sequence: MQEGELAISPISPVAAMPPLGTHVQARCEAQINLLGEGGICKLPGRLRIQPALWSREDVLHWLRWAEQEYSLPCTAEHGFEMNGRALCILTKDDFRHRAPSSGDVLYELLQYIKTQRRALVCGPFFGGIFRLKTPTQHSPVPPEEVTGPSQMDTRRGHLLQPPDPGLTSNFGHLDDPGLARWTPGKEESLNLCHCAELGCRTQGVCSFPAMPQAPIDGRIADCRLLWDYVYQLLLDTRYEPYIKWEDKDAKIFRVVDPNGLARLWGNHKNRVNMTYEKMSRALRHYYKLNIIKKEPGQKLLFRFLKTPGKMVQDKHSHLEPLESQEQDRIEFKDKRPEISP
The note with it: protein: recombinant; tags: N-terminal GST; dsDNA, one strand shown. The procedure, abridged:
as §1

In another experiment the target is T11, ELF5 (Homo sapiens, UniProt Q9UKW6-2 1-255).
T11 sequence: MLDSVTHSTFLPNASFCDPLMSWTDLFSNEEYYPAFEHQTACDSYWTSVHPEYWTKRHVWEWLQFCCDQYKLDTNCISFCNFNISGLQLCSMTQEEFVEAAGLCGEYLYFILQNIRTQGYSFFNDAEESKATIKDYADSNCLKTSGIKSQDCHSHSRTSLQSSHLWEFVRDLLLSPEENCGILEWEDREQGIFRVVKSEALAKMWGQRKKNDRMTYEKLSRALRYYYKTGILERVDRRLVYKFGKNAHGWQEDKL
The note with it: protein: recombinant; tags: N-terminal GST; dsDNA, one strand shown. The procedure, abridged:
as §1

A further experiment deals with T12, ETV3 (Homo sapiens, UniProt P41162-2 1-143).
T12 sequence: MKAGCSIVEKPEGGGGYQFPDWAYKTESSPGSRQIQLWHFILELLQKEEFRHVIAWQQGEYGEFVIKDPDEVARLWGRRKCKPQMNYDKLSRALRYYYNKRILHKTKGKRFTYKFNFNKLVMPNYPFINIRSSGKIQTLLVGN
The note with it: protein: recombinant; tags: N-terminal GST; dsDNA, one strand shown. The procedure, abridged: as §1

A further experiment has as its target ETV6 (Homo sapiens, UniProt P41212 1-452). The note with it: protein: recombinant; tags: N-terminal GST; dsDNA, one strand shown. The procedure, abridged: as §1

Sequence of ETV5 (P41161 whole entry): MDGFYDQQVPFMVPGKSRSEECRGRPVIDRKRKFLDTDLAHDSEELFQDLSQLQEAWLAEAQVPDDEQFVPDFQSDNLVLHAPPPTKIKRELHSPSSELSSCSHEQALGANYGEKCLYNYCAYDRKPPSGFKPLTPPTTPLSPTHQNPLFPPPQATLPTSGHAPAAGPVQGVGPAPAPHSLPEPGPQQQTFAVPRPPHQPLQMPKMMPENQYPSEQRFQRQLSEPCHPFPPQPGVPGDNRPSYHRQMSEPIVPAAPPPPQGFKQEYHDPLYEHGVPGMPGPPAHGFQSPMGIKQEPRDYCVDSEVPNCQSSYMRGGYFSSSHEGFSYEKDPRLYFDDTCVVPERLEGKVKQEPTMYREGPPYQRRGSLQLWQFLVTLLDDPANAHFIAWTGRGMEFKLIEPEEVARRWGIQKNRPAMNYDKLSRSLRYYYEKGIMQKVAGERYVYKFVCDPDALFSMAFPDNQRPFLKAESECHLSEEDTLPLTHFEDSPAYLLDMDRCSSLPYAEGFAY
Sequence of ELF4 (Q99607 whole entry): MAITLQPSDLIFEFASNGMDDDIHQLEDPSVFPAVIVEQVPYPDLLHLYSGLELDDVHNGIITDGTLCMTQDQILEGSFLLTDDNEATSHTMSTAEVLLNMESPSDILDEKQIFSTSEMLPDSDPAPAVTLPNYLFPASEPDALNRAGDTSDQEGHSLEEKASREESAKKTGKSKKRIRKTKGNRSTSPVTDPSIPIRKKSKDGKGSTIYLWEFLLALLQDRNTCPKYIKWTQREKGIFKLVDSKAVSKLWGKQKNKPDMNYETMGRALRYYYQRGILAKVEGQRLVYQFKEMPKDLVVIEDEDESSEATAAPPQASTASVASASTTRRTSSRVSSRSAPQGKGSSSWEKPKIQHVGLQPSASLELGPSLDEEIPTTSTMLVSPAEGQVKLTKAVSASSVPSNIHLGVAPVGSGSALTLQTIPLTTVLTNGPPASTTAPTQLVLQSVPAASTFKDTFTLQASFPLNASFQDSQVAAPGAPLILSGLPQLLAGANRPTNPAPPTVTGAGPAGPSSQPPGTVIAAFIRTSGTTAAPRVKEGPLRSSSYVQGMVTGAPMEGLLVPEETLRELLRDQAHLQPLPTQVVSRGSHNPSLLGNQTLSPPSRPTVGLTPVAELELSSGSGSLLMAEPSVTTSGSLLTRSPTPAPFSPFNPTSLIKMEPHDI
Sequence of ETV6 (P41212 whole entry): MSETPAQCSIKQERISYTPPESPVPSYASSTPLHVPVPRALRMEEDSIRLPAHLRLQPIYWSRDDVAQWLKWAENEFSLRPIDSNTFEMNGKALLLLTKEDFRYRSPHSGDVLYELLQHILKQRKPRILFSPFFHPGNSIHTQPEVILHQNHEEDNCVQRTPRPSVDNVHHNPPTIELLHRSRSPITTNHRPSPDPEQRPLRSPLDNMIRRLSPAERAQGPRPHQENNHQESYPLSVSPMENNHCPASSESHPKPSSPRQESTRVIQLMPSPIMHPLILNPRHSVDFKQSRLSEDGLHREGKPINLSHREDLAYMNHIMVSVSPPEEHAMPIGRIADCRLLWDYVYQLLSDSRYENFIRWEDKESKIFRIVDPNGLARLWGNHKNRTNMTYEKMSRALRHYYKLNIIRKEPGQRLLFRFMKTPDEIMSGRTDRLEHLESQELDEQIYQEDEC
Sequence of ETV1 (P50549 whole entry): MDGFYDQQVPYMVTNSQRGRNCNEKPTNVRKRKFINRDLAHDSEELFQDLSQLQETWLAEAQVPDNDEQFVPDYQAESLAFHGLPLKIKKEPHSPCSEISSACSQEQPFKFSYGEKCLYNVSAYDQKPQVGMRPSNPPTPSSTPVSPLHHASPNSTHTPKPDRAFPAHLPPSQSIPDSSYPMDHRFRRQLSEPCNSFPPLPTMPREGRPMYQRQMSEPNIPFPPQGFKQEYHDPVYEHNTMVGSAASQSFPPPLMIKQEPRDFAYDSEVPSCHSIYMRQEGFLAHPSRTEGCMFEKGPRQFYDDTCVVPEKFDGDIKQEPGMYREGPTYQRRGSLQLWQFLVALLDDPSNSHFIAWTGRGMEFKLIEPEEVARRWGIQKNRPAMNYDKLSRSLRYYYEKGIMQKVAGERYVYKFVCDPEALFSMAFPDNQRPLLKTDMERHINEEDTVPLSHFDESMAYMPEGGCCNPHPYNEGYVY
Sequence of CRX (O43186 whole entry): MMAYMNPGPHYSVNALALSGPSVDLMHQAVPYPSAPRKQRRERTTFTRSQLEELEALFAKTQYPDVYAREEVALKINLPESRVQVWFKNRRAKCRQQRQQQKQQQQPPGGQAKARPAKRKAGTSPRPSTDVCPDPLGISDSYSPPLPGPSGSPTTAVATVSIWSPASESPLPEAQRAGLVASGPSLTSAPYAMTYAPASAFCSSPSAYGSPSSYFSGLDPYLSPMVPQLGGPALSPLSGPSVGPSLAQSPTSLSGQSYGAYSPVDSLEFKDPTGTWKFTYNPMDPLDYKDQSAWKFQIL
Sequence of HSF1 (Q00613 whole entry): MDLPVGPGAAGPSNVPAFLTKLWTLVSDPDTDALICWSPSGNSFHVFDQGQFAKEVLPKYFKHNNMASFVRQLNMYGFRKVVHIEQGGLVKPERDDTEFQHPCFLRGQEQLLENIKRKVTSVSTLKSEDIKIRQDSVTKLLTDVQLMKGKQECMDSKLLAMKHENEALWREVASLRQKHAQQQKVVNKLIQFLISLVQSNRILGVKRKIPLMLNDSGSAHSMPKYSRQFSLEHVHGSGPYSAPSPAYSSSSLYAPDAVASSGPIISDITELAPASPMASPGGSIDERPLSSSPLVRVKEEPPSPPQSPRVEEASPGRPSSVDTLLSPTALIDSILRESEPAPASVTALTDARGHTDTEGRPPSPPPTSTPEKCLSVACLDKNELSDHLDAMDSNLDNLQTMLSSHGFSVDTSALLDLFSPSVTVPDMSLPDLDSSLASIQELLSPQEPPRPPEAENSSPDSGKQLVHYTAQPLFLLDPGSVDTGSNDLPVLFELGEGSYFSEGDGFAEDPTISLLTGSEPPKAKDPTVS

Turning to AAATAT, the binding signal was 1.28 fold enrichment (6-mer frequency, TF over GST control) with FEV; 1.36 fold enrichment (6-mer frequency, TF over GST control) with ETV5; 1.29 fold enrichment (6-mer frequency, TF over GST control) with HSF1; 1.43 fold enrichment (6-mer frequency, TF over GST control) in the experiment with SPIC; 1.34 fold enrichment (6-mer frequency, TF over GST control) with ELF4; 1.24 fold enrichment (6-mer frequency, TF over GST control) with ELK4. In addition, the binding signal with ETV2 was 1.49 fold enrichment (6-mer frequency, TF over GST control); in the experiment with ELF3 it was 1.54 fold enrichment (6-mer frequency, TF over GST control); with CRX, 1.39 fold enrichment (6-mer frequency, TF over GST control); in the experiment with ETV1, 1.39 fold enrichment (6-mer frequency, TF over GST control); in the experiment with ERF it was 1.25 fold enrichment (6-mer frequency, TF over GST control); with ETV3L, 1.32 fold enrichment (6-mer frequency, TF over GST control). The binding signal in the experiment with ETS2 is 1.37 fold enrichment (6-mer frequency, TF over GST control); with SPDEF, 1.35 fold enrichment (6-mer frequency, TF over GST control); with ETV7, 1.4 fold enrichment (6-mer frequency, TF over GST control); in the experiment with ELF5, 1.41 fold enrichment (6-mer frequency, TF over GST control); with ETV3, 1.29 fold enrichment (6-mer frequency, TF over GST control); with ETV6 it was 1.43 fold enrichment (6-mer frequency, TF over GST control).
